Screening results (PubChem)
SENP8 block-1 – blocks human SENP8 cleavage of Nedd8 substrate. 360,000 compounds, 0.64% hits. AID 602440. inhibition, % at 20 µM. Q96LD8. recombinant SENP8, Nedd8 substrate fluorescence; in the data active means inhibition mostly above about 40%, no sharp cut-off; inactive means mostly below about 27%
Target sequence (Q96LD8 whole entry, looked up): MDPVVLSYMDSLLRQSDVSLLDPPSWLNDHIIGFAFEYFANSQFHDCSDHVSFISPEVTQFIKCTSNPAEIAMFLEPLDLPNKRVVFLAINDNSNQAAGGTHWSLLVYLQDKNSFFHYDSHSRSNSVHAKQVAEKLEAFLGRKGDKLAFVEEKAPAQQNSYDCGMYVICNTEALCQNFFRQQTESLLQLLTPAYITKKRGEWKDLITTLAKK
SENP7 block – SENP7 protease inhibition | inhibition, % at 5 µM | recombinant SENP7, Z-RLRGG-aminoluciferin luminescence, 40 min | 330,000 compounds, 1.5% hits | AID 434973;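 active means inhibition above about 50% at the single test dose, limit read from the data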
Target sequence (Q9BQF6 706-1050 limits assumed): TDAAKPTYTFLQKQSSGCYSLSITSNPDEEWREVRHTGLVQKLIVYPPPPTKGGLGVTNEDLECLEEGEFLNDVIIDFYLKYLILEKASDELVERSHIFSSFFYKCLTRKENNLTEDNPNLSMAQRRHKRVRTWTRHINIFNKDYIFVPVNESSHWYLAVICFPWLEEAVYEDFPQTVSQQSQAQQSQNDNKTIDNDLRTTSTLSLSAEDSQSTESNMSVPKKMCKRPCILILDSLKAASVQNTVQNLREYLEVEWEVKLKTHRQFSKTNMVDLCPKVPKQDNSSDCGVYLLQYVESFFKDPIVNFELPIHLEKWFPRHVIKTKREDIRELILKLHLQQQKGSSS
SENP8 block-2 – SENP8 protease inhibition; Q96LD8; purified SENP8, Z-RLRGG-aminoluciferin cleavage, luminescence; inhibition, % at 10 µM; 330,000 compounds, 1.2% hits; AID 2540; in the data active means inhibition above about 50%
SENP6 inh – SENP6 protease inhibition | inhibition, % at 10 µM | Q9GZR1 | Recombinant SENP6 catalytic domain, aminoluciferin luminescence | 330,000 compounds, 1.8% hits;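 active means inhibition above about 50% at the single tested dose, limit read from the data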
HSP90 inh – HSP90 refolding inhibition in rabbit reticulocyte lysate; luciferase refolding luminescence, 3 h; inhibition, % at 5.6 µM; 290,000 compounds, 0.91% hits;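 active means inhibition above the screen-wide mean plus 3 SD, computed separately per campaign, cut at about 16% in these data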;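 further: inhibitors lower the luminescence because luciferase stays unfolded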
HSP90 inh confirm – confirmation of HSP90 inhibitors; shares compounds with HSP90 inh; AID 1846; rabbit reticulocyte lysate, luciferase refolding luminescence, 3 h; 2,300 compounds, 64% hits; inhibition, % at 5.9 µM; in the data active means inhibition above about 18%
luciferase ctr – counter-screen for HSP90 inhibitors: inhibitors of firefly luciferase | shares compounds with HSP90 inh | purified native firefly luciferase, luminescence | inhibition, % at 5.9 µM | 2,300 compounds, 48% hits;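 active means inhibition above the mean inhibition of all tested sample wells plus 3 SD, cut at about 10% in these data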
SENP8 confirm – human SENP8 inhibition, confirmed; shares compounds with SENP7 block; Recombinant SENP8, Z-RLRGG-aminoluciferin luminescence, 60 min; inhibition, % at 12.5 µM; 6,200 compounds, 40% hits; AID 488912;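 active means mean inhibition across replicates above about 50%, limit read from the data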
SENP6 conf – human SENP6 inhibition, confirmed; recombinant SENP6, Z-RLRGG-aminoluciferin luminescence; shares compounds with SENP7 block; inhibition, % at 12.5 µM; 6,200 compounds, 58% hits
SENP7 confirm – human SENP7 inhibition, confirmed; recombinant SENP7, Z-RLRGG-aminoluciferin luminescence, 40 min; AID 488917; inhibition, % at 12.5 µM; shares compounds with SENP7 block; 6,200 compounds, 69% hits
Casp3 select – selectivity test for SENP inhibitors: human caspase-3 inhibition; shares compounds with SENP7 block; purified caspase-3, Z-DEVD-aminoluciferin luminescence, 60 min; inhibition, % at 12.5 µM; 6,200 compounds, 60% hits; AID 488918;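 active means mean inhibition above about 50%, limit read from the data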
Luc interf – interferes with luciferase luminescence in SENP counter-screen | shares compounds with SENP7 block | Pre-incubated SENP8/Z-RLRGG-aminoluciferin, luciferase luminescence interference | inhibition, % at 12.5 µM | 6,200 compounds, 39% hits | AID 488919;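 active means mean inhibition above about 50% when retested at one dose, limit read from the data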
Numbers stand for hits; – = inactive; · = no result given. Rows were chosen to be rich in hits. Some 2.8% of all compounds tested hit in one or more screens of this group.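 How the source made its calls, unless noted: active means mean inhibition above about 50% in the one-dose retest (limit read from the data); inactive means the rest.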

SMILES | SENP8 block-1 | SENP7 block | SENP8 block-2 | SENP6 inh | HSP90 inh | HSP90 inh confirm | luciferase ctr | SENP8 confirm | SENP6 conf | SENP7 confirm | Casp3 select | Luc interf
CC(Oc1cc2oc(=O)c3c(c2cc1Cl)CCC3)C(=O)NCCCN1CCCC1=O (stereo unspecified) | – | – | – | – | – | · | · | · | · | · | · | ·
Cc1cc(C)c2c(N)c(C(=O)Nc3ncc(C)s3)sc2n1 | – | – | 72 | 87 | 70 | 92 | 88 | – | 86 | 99 | 92 | –
CC(C)(C)c1ccc(C(=O)Nc2cnccn2)cc1 | – | 55.0 | – | 52.4 | 17.5 | 50.3 | 37.4 | – | – | 60.3 | 63.0 | –
Nc1c(-c2ccccc2)cnn1-c1ccc(C(=O)O)cc1 | – | 53 | – | – | 25 | 42 | – | – | – | 76 | 66 | 60
Cn1c(=N)n(CC(=O)c2ccc(Cl)c(Cl)c2)c2ccccc21 | – | 52.4 | – | 50.8 | 41.2 | 47.2 | 50.1 | – | – | – | – | –
COc1ccc(-c2nc3ccccc3s2)cc1O | – | 99.9 | 95.4 | 96.9 | 37.7 | 77.7 | 71.7 | 98.0 | 98.8 | 102.3 | 95.5 | 98.0
CCOc1ccc(C(=O)O/N=C(\N)c2ccccn2)cc1 | – | 100.0 | 96.6 | 98.4 | 82.3 | 81.7 | 91.2 | 98.1 | 98.7 | 102.2 | 97.8 | 73.2
O=C(/C=C/c1ccccc1)c1ccc2c(c1)OCCCCO2 | – | 68 | – | 88 | 33 | 33 | 29 | 72 | 59 | – | – | 76
N#Cc1cc2ccc(N3CCOCC3)cc2cc1C#N | – | – | 88.5 | 90.9 | 17.9 | – | – | – | – | – | – | –
c1ccc(-c2nc3cc4ccccc4cc3[nH]2)nc1 | – | 100 | 94 | 99 | 26 | 72 | 66 | 96 | 97 | 100 | 96 | 94
Cc1cc(/C=C2\SC(=S)N(C)C2=O)c(C)n1-c1ccc(O)cc1 | – | – | 57.8 | 79.3 | 60.0 | 82.2 | 81.7 | – | 84.5 | 91.5 | · | –
CCOc1ccc(CCNC(=O)C2CC(=O)N(CCc3ccc(OC)c(OC)c3)C2)cc1OCC (stereo unspecified) | – | – | – | – | · | · | · | · | · | · | · | ·
CC(=O)Nc1ccc(NC(=S)NC(=O)c2oc3ccccc3c2C)cc1 | – | – | – | – | – | · | · | · | · | · | · | ·
Cc1ccc(C(=O)O/N=C(\N)c2ccccn2)cc1 | – | 101.5 | 97.7 | 99.3 | 77.7 | 85.9 | 94.0 | 98.7 | 99.4 | 102.5 | 98.5 | 87.7
O=C(CCCc1ccccc1)Nc1cccc(C(=O)O)c1 | – | 93 | 82 | 89 | 61 | 71 | 75 | 93 | 93 | 100 | – | 92
CCOC(=O)c1cc(S(=O)(=O)NC2CCN(C(=O)OCC)CC2)cn1C | – | – | – | – | – | · | · | · | · | · | · | ·
N/C(=N\OC(=O)c1ccc2ccccc2c1)c1ccccn1 | – | 101 | 96 | 94 | 66 | 59 | 79 | 95 | 97 | 102 | 98 | –
CC(C)(C)c1cc(NC(=O)c2ccco2)no1 | – | 71 | – | 67 | 19 | 31 | 12 | 53 | 57 | 86 | 83 | 56
c1ccc2nc(-c3nccs3)ccc2c1 | – | – | – | – | – | · | · | · | · | · | · | ·
Cc1ccc(C(=O)Nc2ccc3ccccc3c2)cc1 | – | 97.2 | 87.4 | 91.4 | 68.8 | 75.7 | 69.1 | – | 51.3 | 100.6 | 89.0 | –
CCc1ccn2cc(-c3cc(-c4ccccc4)no3)nc2c1 | – | 96.5 | 89.7 | 93.0 | 82.2 | 86.4 | 84.3 | – | 92.6 | 76.6 | 61.7 | –
Cc1nc(NC(=O)c2ccccc2)sc1-c1csc(N)n1 | – | 68 | – | – | 61 | – | – | 57 | 53 | 77 | 65 | 61
O=C(Nc1ccc2c(c1)OCO2)c1ccc(Cl)cc1Cl | – | 72.4 | 55.2 | 52.0 | 24.1 | 37.2 | 22.1 | – | 55.8 | 86.0 | 68.6 | 64.5
CC(=O)Nc1nc2c(F)cccc2s1 | – | – | – | – | – | · | · | · | · | · | · | ·
COc1ccc(-n2c(C(C)n3nc(C)c([N+](=O)[O-])c3C)n[nH]c2=S)cc1 (stereo unspecified) | – | – | – | – | – | · | · | · | · | · | · | ·
SMILES | SENP8 block-1 | SENP7 block | SENP8 block-2 | SENP6 inh | HSP90 inh | HSP90 inh confirm | luciferase ctr | SENP8 confirm | SENP6 conf | SENP7 confirm | Casp3 select | Luc interf
Oc1cc(Nc2ccccc2)cc2cccnc12 | – | – | – | – | · | · | · | · | · | · | · | ·
CCc1ccc2oc(-c3ccc(OC)cc3)cc(=Nc3cccc(C(=O)O)c3)c2c1 | – | 97 | 86 | – | 24 | – | – | 83 | 85 | 95 | 79 | 63
CCCC(=O)NC(Nc1ccc(S(=O)(=O)Nc2cc(C)on2)cc1)(C(F)(F)F)C(F)(F)F | – | – | – | – | – | · | · | · | · | · | · | ·
COc1cccc(-c2cn3nc4c(nc3n2)CCCC4)c1 | – | – | – | – | – | · | · | · | · | · | · | ·
Oc1ccccc1C1NN=C(c2ccccc2)S1 (stereo unspecified) | – | 95 | 61 | 86 | 24 | 33 | 18 | – | 79 | 70 | 65 | –
O=C(COc1ccccc1)Nc1ccc(-c2nnc(-c3ccco3)o2)cc1 | – | – | – | – | – | · | · | · | · | · | · | ·
Cc1ccc(NC(=O)CN(C)C(=O)Cn2cc(C(F)(F)F)cc(Cl)c2=O)cc1 | – | – | – | – | – | · | · | · | · | · | · | ·
Cc1ccc(-c2cc(C(=O)N3CCCC3)no2)cc1 | – | – | 62 | 68 | 20 | 65 | 52 | – | – | 86 | 63 | –
O=c1c(-c2ccc([N+](=O)[O-])cc2)coc2c(O)c(O)ccc12 | – | – | – | – | – | · | · | · | · | · | · | ·
NS(=O)(=O)c1ccc(N=Nc2c(-c3ccccc3)[nH]n(-c3nc(-c4ccccc4)cs3)c2=O)cc1 | – | – | – | – | – | · | · | · | · | · | · | ·
NS(=O)(=O)c1ccc(N/N=C/c2ccccn2)c([N+](=O)[O-])c1 | – | – | – | – | – | · | · | · | · | · | · | ·
COc1cccc(N2CCN(S(=O)(=O)c3ccc4c(c3)CC(C)N4C(=O)C3CC3)CC2)c1 (stereo unspecified) | – | – | – | – | – | · | · | · | · | · | · | ·
Cc1ccc(C)c(-c2cc(C(=O)NN3CCOCC3)c3ccccc3n2)c1 | – | – | – | – | – | · | · | · | · | · | · | ·
C=CCNC(=O)/C(=C\c1ccc(OC)cc1)NC(=O)c1ccc([N+](=O)[O-])cc1 | – | – | – | – | – | · | · | · | · | · | · | ·
CC(=O)c1cccc(NC(=O)C2C3C=CC(C3)C2C(=O)O)c1 (stereo unspecified) | – | – | – | – | – | · | · | · | · | · | · | ·
Cc1ccc(N=Nc2ccc3ccccc3c2O)cc1 | – | 100.4 | 90.1 | – | 58.7 | 76.8 | 72.6 | – | – | – | – | –
COc1ccc(C)cc1NC(=O)C(c1ccccc1)N1CCN(CC(=O)N2CCCC2)CC1 (stereo unspecified) | – | – | – | – | · | · | · | · | · | · | · | ·
COc1ccc2cc(C(=O)N3CCc4ccccc43)[nH]c2c1 | – | 92.6 | 52.5 | 86.3 | 21.7 | – | – | – | – | – | – | –
